# In the library only some 9.3% were active in any assay of this set; here they are far more common.
# FMDV antiviral: High Throughput Screening for Foot and Mouth Disease Virus Antivirals. 410,000 tested, 1.2% active. Potency, µM (top dose mostly 57.9 µM), without a hit: at the highest dose activity change, negative = inhibition, actives largely listed as inhibitors. FMDV antiviral cell-based qHTS; calls by dose curve; tested in HEK293T cells; also: read-out not given here; potency is read from the fitted curve at half-maximal effect; nearly all actives have a fitted effect of over 45% in size
# HCMV inh: qHTS Assay for inhibitors of the human cytomegalovirus (HCMV). 410,000 tested, 4.5% active. activity change, negative = inhibition, % at 57.5 µM. AID 1259415, 2018. HFF cells, HCMV-luciferase reporter, 72 h; stronger effect = lower value; in the data active = activity change below about -60%; inconclusive = no clear call, values can overlap the other calls; inactive = above about -39%
#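 Luciferase read-out from HCMV-luciferase-infected HFFs (MOI 1 PFU/cell) 72 h post infection at 37C; compounds added after 16 h cell attachment; activity normalized between buffer-only basal and Salinomycin (10uM) inhibitor controls.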
# VACV Venus inh: qHTS for Stage-Specific Inhibitors of Vaccinia Orthopoxvirus: Venus Reporter Primary qHTS. Vaccinia virus Venus reporter expression, fluorescence. Potency, µM (titrated, usually from 36.5 µM), for the others: top-dose activity change, negative = inhibition, most hits filed as inhibitors. 330,000 tested, 0.46% active. AID 720580, 2013; calls by dose curve; tested in A549 cells; also: potency is read from the fitted curve at half-maximal effect; nearly all actives have a fitted effect of over 30% in size
# Sm TGR inh: qHTS Assay for the Inhibitors of Schistosoma Mansoni Peroxiredoxins; 360,000 tested, 3% active; AID 485364, 2010; Schistosoma mansoni thioredoxin glutathione reductase (TGR), Q962Y6; Potency, µM (doses to about 114 µM), for the others: at the top dose activity change, negative = inhibition, actives largely listed as inhibitors; purified TGR, DTNB reduction, TNB absorbance 405 nm; also: potency is read from the fitted curve at half-maximal effect; nearly all actives have a fitted effect of over 60% in size
#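 TGR 20 nM + NADPH 100 uM (dispensed conc.), cpd preinc 15 min RT; start with NADPH (500 uM addition) then DTNB (15 mM addition). Kinetic TNB absorbance, 405 nm filter. Four-parameter Hill fit across titration.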
# HCV inhibitor: qHTS Assay for Inhibitors of Hepatitis C Virus (HCV); Huh7.5.1 HCVcc-Cre infection, luciferase reporter, 44 h; Potency, µM (highest dose often 41.8 µM), for inactives: top-dose activity change, negative = inhibition, most hits filed as inhibitors; 340,000 tested, 3.4% active; also: potency is read from the fitted curve at half-maximal effect
#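 Luciferase read-out (15 sec integration) after a 15 min room-temperature substrate step quantifies HCVcc-Cre infection. Cells, 1,000 per well, had compound added 4 h post-plating, then virus at ~0.5 moi, and were cultured 44 h.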
# Vaccinia mCherry: qHTS for Stage-Specific Inhibitors of Vaccinia Orthopoxvirus: mCherry Reporter Primary qHTS; Vaccinia virus mCherry reporter infection, fluorescence; Potency, µM (series often up to 36.5 µM), without a hit: top-dose activity change, negative = inhibition, usual class: inhibitors; 310,000 tested, 0.63% active; calls by dose curve; tested in A549 cells; also: potency is read from the fitted curve at half-maximal effect; nearly all actives have a fitted effect of over 35% in size
# Numbers without * were called inactive; i = inactive; ? = inconclusive; · = no result shown; [ ] = remark or other dose. Unless noted, calls follow the shape of the dose curve; as a rule, active = well fitted curve in the direction sought with a large enough effect; inconclusive = small, poorly fitted or top-dose-only effect, or another doubt; inactive = no such curve, though single readings can be large; an effect the other way counts as inactive or inconclusive. % is scaled to controls: 0 for no effect and ±100 for the full control effect.
SMILES,FMDV antiviral,HCMV inh,VACV Venus inh,Sm TGR inh,HCV inhibitor,Vaccinia mCherry
COc1ccccc1C1c2c(-c3ccc(Cl)cc3)n[nH]c2C(=O)N1c1ccc(C)cc1 (stereo not drawn),?,-105.0*,-5.1%,1.5%,·,-11.6%
Cc1cc(/C=N/NC(=O)c2ccncc2)c(C)n1-c1ccccc1,39.5%,-24.5,-28.1%,-9.9%,?,-3.5%
COc1ccc2sc(N(Cc3cccnc3)C(=O)c3ccco3)nc2c1,?,0.0,?,10.1%,·,-16.8%
CCCc1nc2c(sc3nc4c(cc32)COC(C)(C)C4)c(=O)n1Cc1ccco1,·,27.0,-13.5%,35.5µM*,?,-18.9%
CCCn1c(SCC(=O)c2cc(C)ccc2C)n[nH]c1=O,?,-20.5,-17.3%,0.0%,3.5%,·
CCOc1ccc(/C=N/NC(=O)c2cc3c(OC)cccc3[nH]2)cc1,-8.3%,-63.1*,?,-19.6%,-15.9%,?
CCOC(=O)c1nc(S(C)(=O)=O)ncc1Cl,·,-70.2*,0.0%,8.91µM*,?,i
O=C(Nc1cccc(S(=O)(=O)NC2=NCCC2)c1)c1cc(-c2ccco2)nc2ccccc12,26.6%,8.2,2.6%,17.8µM*,?,i
CC(Sc1nnc(C2CC2)n1C1CC1)C(=O)c1ccc(F)cc1 (stereo not drawn),-10.0%,-0.7,·,-24.1%,4.0%,·
CC(=O)Nc1ccc(S(=O)(=O)Oc2ccc(C(=S)N3CCC(O)CC3)cc2)cc1,?,-72.4*,-15.2%,-1.7%,?,-8.4%
O=C1Nc2cc(S(=O)(=O)N3CCCC3)ccc2N2CCCC12 (stereo not drawn),-5.0%,28.5,·,12.6µM*,4.1%,·
Cc1ccccc1-c1ccccc1CN1[C@@H](C(C)C)COCCS1(=O)=O,?,?,-7.1%,·,-1.1%,i
CCOc1ccc(CN2CCN(S(=O)(=O)c3ccc(NC(C)=O)cc3)CC2)cc1,?,-66.7*,-16.4%,-10.0%,?,-11.0%
COc1ccccc1NC(=O)c1ccc(S(=O)(=O)N2CCCC2)cc1,-16.6%,24.5,-16.2%,11.2%,-12.4%,1.8%
COc1ccc(S(=O)(=O)N(C(=O)c2ccncc2)c2ccc3oc(C)c(C(C)=O)c3c2)cc1,-15.2%,?,-22.0%[7.34 µM],-28.8%,·,-26.8%[7.34 µM]
CC1=C/C(=C(/c2cc(C)c(O)c(Br)c2)c2ccccc2S(=O)(=O)O)C=C(Br)C1=O,-55.2%,-0.5,67.5%,44.7µM*,-6.2%,261.3%
CCNC(=O)CSc1nnc(-c2cccc(S(=O)(=O)N3CCOCC3)c2)o1,-5.5%,11.6,?,-9.1%,9.2%,11.2µM*
CCN(CC)CCCNC(=O)c1ccc2c(c1)N(Cc1c(F)cccc1Cl)C(=O)c1ccccc1S2,-15.0%,-98.2*,?,-2.6%,·,-4.7%
CCn1cc(C(=O)O)c(=O)c2cc(F)c(N3CCN(C(=S)Nc4ccccc4OC)CC3)cc21,-7.7%,-37.8,·,-28.9%,1.1%,·
COc1ccc(-c2nc(=S)[nH][nH]2)cc1,3.4%,93.2,12.6%,0.1%,-2.6%,·
O=C(NC1CCN(Cc2ccccc2)CC1)c1cccc(NS(=O)(=O)c2ccc(Br)cc2)c1,?,?,·,·,11.2µM*,·
Cc1cc(N)c2cc(NC(=O)/C=C/c3ccccc3Cl)ccc2n1,?,·,·,-18.1%,11.2µM*,·
COc1ccc(C(=O)Nc2ccc(O)c3c(=O)cc(-c4cccc(Cl)c4)oc23)cc1,?,?,-29.9%,-13.1%,?,-3.6%
CC(C)(C)C(=O)Nc1nnc2n1CCS2,-10.9%,-1.2,15.6%,1.8%,·,19.9%
O=C(N/N=C/c1ccccc1O)c1cccc(C(F)(F)F)c1,67.9%,-101.9*,?,2.4%,3.98µM*,3.55µM*
SMILES,FMDV antiviral,HCMV inh,VACV Venus inh,Sm TGR inh,HCV inhibitor,Vaccinia mCherry
CCOC(=O)N1CCc2c(sc3c2c(=O)n(Cc2ccccc2)c(=O)n3Cc2c(F)cccc2Cl)C1,-16.2%,-68.1*,-15.2%,1.7%,·,-20.7%
COc1ccc(C(=O)c2sc(Nc3ccccc3F)nc2N)cc1,29.1%,100.3,·,-13.8%,?,·
Cc1ccc2nsnc2c1S(=O)(=O)NCc1ccncc1,-15.3%,-11.6,-1.1%,-3.2%,?,0.0%[1.46 µM]
O=C(COc1ccc(-c2nnc(N3CCCCC3)c3ccccc23)cc1)N1CCCCC1,?,-20.8,?,-0.8%,2.5%,-21.2%
COCCCNC(=O)CN(C1CCCCC1)S(=O)(=O)c1ccc(C)cc1,12.4%,?,-10.5%,23.8%,-1.4%,-16.6%
O=C1/C(=C/c2ccc(N3CCOCC3)o2)SC(=Nc2ccccc2)N1CCc1c[nH]c2ccccc12,-15.7%,·,19.5%,8.91µM*,3.16µM*,?
O=C(NCCc1ccc(C(F)(F)F)cc1)C1CC(=O)N(c2ccc3c(c2)OCCO3)C1 (stereo not drawn),-15.0%,-28.0,·,-10.3%,-22.5%,·
COCCn1cnc2c1c(=O)n(CC(=O)OCC#N)c(=O)n2Cc1ccccc1,-7.1%,-6.3,-13.8%,1.1%,12.5%,-1.6%
N#CC(C#N)=C1C=CC=CN1/C(=C\c1ccco1)C(=O)c1ccc(Br)cc1,10µM*,-96.6*,?,2.24µM*,?,?
CCOC(=O)c1sc(NC(=O)c2ccc(Cl)s2)cc1C,37.7%,10.2,-11.5%,5.2%,?,i
NC(=Nc1ccccc1)NN=Cc1c[nH]c2ccccc12,?,-85.3*,?,·,?,-0.1%
Cc1cc(-n2c(C)cc(C(=O)CN3C(=O)C(=O)N(C)C3=O)c2C)no1,3.9%,11.3,·,·,8.8%,·
CCCCOC(=O)C1=C(N)OC2=C(C(=O)CCC2)[C@]12C(=O)N(C)c1ccccc12,?,38.6,-28.1%,-1.0%,19.7%,·
N#C/C(=C\c1ccc(Oc2ccc(C(F)(F)F)cc2[N+](=O)[O-])cc1)c1nc2ccccc2[nH]1,25.1µM*,-32.7,-15.8%,1.4%,-12.0%,·
Cc1cccc(-n2ncc3c2CCCC3NC(=O)C2=CC(=O)CC(C)(C)O2)c1C (stereo not drawn),?,-67.6*,-13.3%,-29.4%,7.08µM*,-8.3%
Cc1c(-c2ccc(Br)cc2)nc2ccccn12,34.3%,118.9,-25.8%,-2.2%,-21.1%,-10.6%
O=C(COC(=O)/C=C/c1cccc([N+](=O)[O-])c1)NCc1ccc2c(c1)OCO2,-12.4%,-23.5,-11.3%,1.5%,15.8%,i
COc1ccc(C(=O)NC(=S)Nc2ccc3oc(=O)ccc3c2)cc1[N+](=O)[O-],?,5.2,-11.5%,?,-2.2%,-10.2%

# Source: PubChem
